Results: ChEMBL document CHEMBL1857833, “Screening and optimization of specific chemical series against human African Trypanosomiasis (HAT)”
Values joined by “and” are separate entries in the source; they are usually repeats but may differ in a detail not shown here. Equal values may be shown once. In all, about 4,400 compounds went through this assay and about 390 (8.9%) showed an effect of 50% or more. This excerpt belongs to a sample that is enriched for strong results.

Tested on: Trypanosoma brucei
Assay: DNDI: Inhibition of Human African Trypanosomiasis, SBRI 427, in vitro at 2 ug.mL-1
Type: functional

| SMILES | % inhibition |
| --- | --- |
| C=COCCCNCc1coc(-c2ccc(C)cc2)n1 | -5% |
| CC(C)N/C(=N\O)c1cccnc1OCC(C)(C)C | 100% |
| CCOc1ccccc1CN/C(=N\O)c1cccnc1Oc1ccc(Cl)cc1 | 87% |
| COc1ccc(CNCc2coc(-c3cccs3)n2)cc1OC | -8% |
| COc1ccc(Oc2ncccc2/C(=N/O)NC2CCCC2)cc1 | 99% |
| O/N=C(/c1ccc(Oc2cccc3ccccc23)nc1)N1CCCCCC1 | 25% |
| CC(C)CN/C(=N\O)c1ccc(Oc2ccc3oc4ccccc4c3c2)nc1 | 11% |
| CN(/C(=N\O)c1ccnc(Oc2ccc(F)c(F)c2)c1)C1CCCCC1 | 35% |
| FC(F)(F)c1ccc(-c2nc(CNCc3ccccc3C(F)(F)F)co2)cc1 | 0% |
| COC[C@H]1CCCN1Cc1coc(-c2ccc(C)cc2)n1 | -9% |
| CN(Cc1ccco1)/C(=N\O)c1ccc(Oc2c(F)c(F)cc(F)c2F)nc1 | -10% |
| O/N=C(/c1cccnc1Oc1c(F)cccc1F)N1CCC2CCCCC2C1 (stereo unspecified) | -13% |
| Cc1ccc(/C(=N/O)N(C)Cc2ccco2)c(Oc2cccc3c2CCCC3)n1 | -8% |
| CCc1nccn1Cc1coc(-c2cc(OC)c(OC)c(OC)c2)n1 | 9% |
| COCCN(CCOC)Cc1coc(-c2ccc(C)cc2)n1 | 28% |
| CC(NCc1coc(-c2ccc(OC(F)(F)F)cc2)n1)c1cccc2ccccc12 (stereo unspecified) | -34% |
| O/N=C(\NCc1ccncc1)c1ccnc(Oc2ccc(F)c(F)c2)c1 | 8% |
| COc1ccc(Oc2nc(C)ccc2/C(=N/O)NC2CCC(C)CC2)cc1 (stereo unspecified) | 47% |
| CC1CC(C)CN(Cc2coc(-c3ccc(Br)cc3)n2)C1 (stereo unspecified) | -5% |
| CN(/C(=N\O)c1cccnc1OCc1ccccc1F)c1ccccc1 | 98% |
| CCOc1ccccc1-c1nc(CN(CCOC)C(C)C)co1 | 1% |
| CCOc1ccc(Oc2cc(/C(=N/O)N3CCC4CCCCC4C3)ccn2)cc1 (stereo unspecified) | 16% |
| O/N=C(\NC1CCc2ccccc21)c1cccnc1Oc1ccc2ccccc2c1 (stereo unspecified) | 97% |

| SMILES | % inhibition |
| --- | --- |
| Cc1ccc(-c2nc(CNC(C)CC(C)C)co2)cc1 (stereo unspecified) | 4% |
| CCc1ccc(Oc2ncccc2/C(=N/O)N2CCN(C)CC2)cc1 | -4% |
| CCc1nccn1Cc1coc(-c2cccc(OC)c2)n1 | -9% |
| O/N=C(\NC1CCCCC1)c1cccnc1Oc1ccc2ccccc2c1 | 99% |
| CC1CC(N/C(=N\O)c2cccnc2Oc2c(F)c(F)cc(F)c2F)CC(C)(C)C1 (stereo unspecified) | -10% |
| Fc1cccc(-c2nc(CN3CCN(c4cccc(Cl)c4)CC3)co2)c1 | 17% |
| COc1cccc(Oc2ccc(/C(=N/O)NC3CC(C)CC(C)(C)C3)cn2)c1 (stereo unspecified) | 7% |
| Cc1cc(C)cc(Oc2nc(C)ccc2/C(=N/O)NCC2CCCCC2)c1 | 14% |
| Clc1ccc(-c2nc(CNCCCN3CCOCC3)co2)c(Cl)c1 | 23% |
| CSc1ccc(Oc2ccc(/C(=N/O)NC3CC(C)CC(C)(C)C3)cn2)cc1 (stereo unspecified) | -8% |
| O/N=C(/c1ccc(Oc2ccc(Cl)cc2)nc1)n1ccnc1 | 0% |
| Cc1cc(C)cc(CN/C(=N\O)c2ccc(Oc3cc(Cl)ccc3Cl)nc2)c1 | -11% |
| O/N=C(\NCc1c(F)cccc1F)c1ccnc(Oc2ccc(F)c(Cl)c2)c1 | 30% |
| CCc1nccn1Cc1coc(-c2ccc(Cl)cc2Cl)n1 | 22% |
| COCCN/C(=N\O)c1cccnc1Oc1ccc(C(C)C)cc1 | 97% |
| O/N=C(\NC1CCc2ccccc21)c1ccc(Oc2ccc(Cl)cc2)nc1 (stereo unspecified) | -11% |
| Cc1cccc(-c2nc(Cn3nc(N)cc3C)co2)c1 | 9% |
| CCOc1ccc(Oc2cc(/C(=N/O)NC3CCCCC3)ccn2)cc1 | 51% |
| CCOc1ccccc1-c1nc(CN(C)CC(C)C)co1 | 3% |
| Cc1ccccc1-c1nc(CNC2CCCCCC2)co1 | 61% |
| O/N=C(\NC1CCN(Cc2ccccc2)C1)c1cccnc1Oc1ccccc1Cl (stereo unspecified) | 2% |
| CSc1ccccc1Oc1ncccc1/C(=N/O)NCc1c(F)cccc1F | 58% |
| COc1ccccc1Oc1ncccc1/C(=N/O)NCc1ccco1 | 27% |

| SMILES | % inhibition |
| --- | --- |
| O/N=C(\NC1CCC1)c1ccc(Oc2c(F)c(F)cc(F)c2F)nc1 | 100% |
| COc1ccc(CN/C(=N\O)c2cccnc2Oc2cc(Cl)ccc2Cl)cc1 | 5% |
| CC1CC(N/C(=N\O)c2ccc(Oc3c(F)c(F)cc(F)c3F)nc2)CC(C)(C)C1 (stereo unspecified) | 22% |
| CCOc1ccccc1-c1nc(CN(CCC#N)CC2CCCO2)co1 (stereo unspecified) | -20% |
| FC(F)(F)c1ccc(-c2nc(CNc3cc[nH]n3)co2)cc1 | 40% |
| COc1ccc(Oc2ncccc2/C(=N/O)N(C)C2CCCCC2)cc1 | -15% |
| CN(Cc1ccco1)/C(=N\O)c1cccnc1Oc1ccc2c(c1)CCCC2 | -1% |
| CC(C)COc1ncccc1/C(=N/O)NC1CC(C)CC(C)(C)C1 (stereo unspecified) | -8% |
| CCC(C)(C)N/C(=N\O)c1ccc(C)nc1Oc1ccc(F)c(F)c1 | 11% |
| CCN(Cc1coc(-c2ccc(C(F)(F)F)cc2)n1)c1ccccc1 | 4% |
| CCOc1ccccc1CN/C(=N\O)c1cccnc1Oc1ccccc1SC | 100% |
| Cc1ccc(/C(=N/O)N2CC=CC2)c(OCc2cccc(F)c2)n1 | -19% |
| CC(C)(C)c1ccc(CNCc2coc(-c3ccc(O)cc3)n2)cc1 | 36% |
| Cc1ccccc1-c1nc(CNC23C[C@H]4C[C@@H](C2)C[C@@H](C3)C4)co1 | 49% |
| CCCCCCC(C)NCc1coc(-c2ccccc2Br)n1 (stereo unspecified) | 28% |
| COc1cccc(Oc2ccc(/C(=N/O)NC3CCC(C)CC3)cn2)c1 (stereo unspecified) | 89% |
| C=CCN1CCN(/C(=N\O)c2ccc(C)nc2Oc2ccc(C)cc2)CC1 | 30% |
| COc1ccc(CN/C(=N\O)c2cccnc2Oc2c(F)cccc2F)cc1 | -7% |
| Cc1ccc(CN/C(=N\O)c2ccc(Oc3cc(Cl)ccc3Cl)nc2)o1 | 9% |
| CN(/C(=N\O)c1cccnc1OCc1cccc(F)c1)c1ccccc1 | 98% |
| COc1ccccc1Oc1ncccc1/C(=N/O)NCC1CC1 | 96% |
| Fc1ccccc1-c1nc(CNCc2cccc3ccccc23)co1 | 24% |
| O/N=C(\NCc1cccs1)c1cccnc1OCc1ccccc1 | 10% |

| SMILES | % inhibition |
| --- | --- |
| COc1ccc(-c2nc(CN3C(C)C=CC3C)co2)cc1 (stereo unspecified) | 1% |
| Cn1nc(C(C)(C)C)cc1NCc1coc(-c2ccc(C(F)(F)F)cc2)n1 | -8% |
| Cc1cc(C)cc(CN/C(=N\O)c2ccnc(Oc3cccc(F)c3)c2)c1 | 11% |
| CCN(Cc1coc(-c2cccc3ccccc23)n1)C(C)C | -1% |
| COCC(C)N/C(=N\O)c1ccc(Oc2ccc3ccccc3c2)nc1 (stereo unspecified) | 76% |
| CCCCNCc1coc(-c2ccccc2)n1 | 20% |
| CC(C)c1ccc(N/C(=N\O)c2ccc(Oc3ccc4oc5ccccc5c4c3)nc2)cc1 | 25% |
| C=CCN(C)Cc1coc(-c2ccc(OC)cc2)n1 | 18% |
| FC(F)(F)c1ccc(CNCc2coc(-c3cccc4ccccc34)n2)cc1 | 3% |
| Fc1cccc(-c2nc(CN3CCCCCC3)co2)c1 | 5% |
| COC[C@H]1CCCN1Cc1coc(-c2cccc(F)c2)n1 | 0% |
| CC(C)C(C)NCc1coc(-c2ccc(O)cc2)n1 (stereo unspecified) | 33% |
| CCc1ccc(Oc2ncccc2/C(=N/O)NCc2ccccc2OC)cc1 | 99% |
| CCCC1=NCCN1Cc1coc(-c2cccc(OCC)c2)n1 | 2% |
| Cc1ccc(-c2nc(CN(c3ccccc3)C(C)C)co2)cc1 | 23% |
| Cc1cc(C)n(/C(=N\O)c2ccnc(Oc3cccc4c3CCCC4)c2)n1 | 57% |
| Cc1cc(N2CCN(Cc3coc(-c4cccc5ccccc45)n3)CC2)c2ccccc2n1 | 52% |
| Cc1ccccc1-c1nc(CN2CCN(c3ccc(F)cc3)CC2)co1 | -10% |
| COCC(C)N/C(=N\O)c1ccc(Oc2cc(Cl)ccc2Cl)nc1 (stereo unspecified) | 23% |
| C1=C(CCNCc2coc(-c3cccs3)n2)CCCC1 | -10% |
| CCC(CC)N/C(=N\O)c1ccc(C)nc1Oc1ccc(F)cc1 | 24% |
| CCOc1ccccc1-c1nc(CNC(C)c2cccc3ccccc23)co1 (stereo unspecified) | 5% and 9% |
| COc1cc(CNCc2coc(-c3ccccc3Br)n2)cc(OC)c1OC | -33% |

| SMILES | % inhibition |
| --- | --- |
| O/N=C(/c1ccc(Oc2cccc3c2CCCC3)nc1)N1CCSCC1 | 21% |
| Fc1ccc(-c2nc(Cn3ncc4c3CCCC4)co2)cc1 | 1% |
| CSc1ccc(Oc2cc(/C(=N/O)NCc3c(F)cccc3F)ccn2)cc1 | 19% |
| CC1CCC(N/C(=N\O)c2ccc(Oc3ccc(Cl)cc3)nc2)CC1 (stereo unspecified) | 88% |
| CCOc1ccccc1Oc1ncccc1/C(=N/O)n1cnc(C)c1 | 16% |
| CCc1ccc(Oc2ccc(/C(=N/O)N3CCSCC3)cn2)cc1 | 16% |
| Cc1ccc(Oc2cc(/C(=N/O)NC3CCCC3)ccn2)c2c1CCC2 | 11% |
| Cc1ccc(/C(=N/O)N2CC=CC2)c(Oc2cccc3ccc(C)nc23)n1 | 28% |
| Clc1ccc(-c2nc(CNCCCn3ccnc3)co2)c(Cl)c1 | 86% |
| Cc1ccc(/C(=N/O)NCc2ccccc2C)c(Oc2cccc(C(C)C)c2)n1 | 2% |
| O/N=C(/c1ccc(Oc2c(F)c(F)cc(F)c2F)nc1)N1CCN(c2ccc(F)cc2)CC1 | 22% |
| CCCCC(CC)CNCc1coc(-c2ccc(C)cc2)n1 (stereo unspecified) | 10% |
| COc1ccc(Oc2nc(C)ccc2/C(=N/O)NCc2ccc(C)o2)cc1 | 16% |
| COc1ccc(-c2nc(CN3CCN(c4cccc(Cl)c4)CC3)co2)cc1 | 10% |
| Cc1ccc(-c2nc(CNC3CCN(Cc4ccccc4)C3)co2)cc1 (stereo unspecified) | 17% |
| O/N=C(\NCc1c(F)cccc1F)c1ccc(Oc2cccc3c2CCCC3)nc1 | 15% |
| Cc1ccc(Oc2nc(C)ccc2/C(=N/O)Nc2ccccc2)c(C)c1 | -4% |
| Cc1cc(C)cc(Oc2ccc(/C(=N/O)NC3CCC3)cn2)c1 | 99% |
| c1csc(-c2nc(CNC3CCc4ccccc43)co2)c1 (stereo unspecified) | -11% |
